# Results taken from the supplement of paper PMC8728848.
# Many of the other results were omitted from the sample, so the strongest signals are more common in it than they were.
# How the values were obtained:
# Experiment in all cases: glycan array binding signal (z-score within array); higher = stronger binding
# Conditions in all cases: glycan notation: IUPAC condensed, linker removed
# [1] = target: GlcNAc(a1-4)Gal(b1-4)GlcNAc(b1-3)Gal(b1-4)[Fuc(a1-3)]GlcNAc(b1-3)Gal(b1-4)[Fuc(a1-3)]GlcNAc
# In short: (§1)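 Columns mapping to the same glycan were averaged after glycan names were converted to IUPAC-condensed notation. The data come from 3228 arrays in the Consortium for Functional Glycomics database, limited to those with an available protein sequence. Binding is reported as a within-array Z-score averaged across arrays of one protein sequence and across linkers.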
# [2] = target: GlcNAc(b1-2)[GlcNAc(b1-6)]Man(a1-6)[GlcNAc(b1-2)Man(a1-3)]Man(b1-4)GlcNAc(b1-4)GlcNAc
# In short: as §1
# [3] = target: GlcNAc(b1-3)Gal(b1-3)GalNAc
# In short: as §1
# [4] = target: GlcNAc(b1-3)Gal(b1-4)GlcNAc(b1-3)Gal(b1-4)GlcNAc(b1-3)Gal(b1-4)GlcNAc(b1-2)Man(a1-3)[GlcNAc(b1-3)Gal(b1-4)GlcNAc(b1-3)Gal(b1-4)GlcNAc(b1-3)Gal(b1-4)GlcNAc(b1-2)Man(a1-6)]Man(b1-4)GlcNAc(b1-4)GlcNAc
# In short: as §1
# [5] = target: GlcNAc(b1-3)Gal(b1-4)GlcNAc(b1-3)Gal(b1-4)GlcNAc(b1-3)Gal(b1-4)GlcNAc(b1-2)[GlcNAc(b1-3)Gal(b1-4)GlcNAc(b1-3)Gal(b1-4)GlcNAc(b1-3)Gal(b1-4)GlcNAc(b1-6)]Man(a1-6)[GlcNAc(b1-3)Gal(b1-4)GlcNAc(b1-3)Gal(b1-4)GlcNAc(b1-3)Gal(b1-4)GlcNAc(b1-2)Man(a1-3)]Man(b1-4)GlcNAc(b1-4)[Fuc(a1-6)]GlcNAc
# In short: as §1
# [6] = target: GlcNAc(b1-3)Man
# In short: as §1
# [7] = target: GlcNAc(b1-4)GlcNAc
# In short: as §1
# [8] = target: Kdn(a2-3)Gal(b1-4)[Fuc(a1-3)]GlcNAc
# In short: as §1
# [9] = target: Man(a1-3)[Man(a1-6)]Man(a1-6)[Man(a1-3)]Man(b1-4)GlcNAc(b1-4)GlcNAc
# In short: as §1
# [10] = target: Neu5Ac(a2-3)Gal(b1-4)GlcNAc(b1-3)Gal(b1-4)GlcNAc
# In short: as §1
# [11] = target: Neu5Ac(a2-3)Gal(b1-4)GlcNAc(b1-3)Gal(b1-4)GlcNAc(b1-6)[Gal(b1-3)]GalNAc
# In short: as §1
# [12] = target: Neu5Ac(a2-6)Gal(b1-4)GlcNAc(b1-2)[Neu5Ac(a2-6)Gal(b1-4)GlcNAc(b1-4)]Man(a1-3)[GlcNAc(b1-4)][Neu5Ac(a2-6)Gal(b1-4)GlcNAc(b1-2)[Neu5Ac(a2-6)Gal(b1-4)GlcNAc(b1-6)]Man(a1-6)]Man(b1-4)GlcNAc(b1-4)GlcNAc
# In short: as §1
# [13] = target: Neu5Ac(a2-6)Gal(b1-4)GlcNAc(b1-3)Gal(b1-4)GlcNAc(b1-3)[Neu5Ac(a2-6)Gal(b1-4)GlcNAc(b1-3)Gal(b1-4)GlcNAc(b1-6)]GalNAc
# In short: as §1
# [14] = target: Neu5Ac(a2-6)Gal(b1-4)GlcNAc(b1-6)GalNAc
# In short: as §1
# [15] = target: Neu5Ac(a2-6)Gal(b1-4)GlcNAc6S
# In short: as §1
# [16] = target: Neu5Ac(a2-8)Neu5Ac(a2-8)Neu5Ac(a2-3)[GalNAc(b1-4)]Gal(b1-4)Glc
# In short: as §1
# [17] = target: Neu5Ac(a2-8)Neu5Ac(a2-8)Neu5Ac(a2-8)Neu5Ac(a2-3)[GalNAc(b1-4)]Gal(b1-4)Glc
# In short: as §1
# [18] = target: Neu5Ac(a2-8)Neu5Gc(a2-3)Gal(b1-4)GlcNAc
# In short: as §1
binder,measurement,setting,value
PX14351B-bth-512-36-512 (Bacteroides thetaiotaomicron) (protein) ASETQQWKTLEDTRSALMGVYGLTRAALADNNTHWICGDLRKGDFTVYKRSDLQAVSDNELNKPYDLLKKVSNWRRFYAVINAASVFMEKAPRTVELDRSYSEQNLKYDIAQVRALRAFAYFYMVRIWGDVPLVTYSYDNGTFPSMPRTDAQTVLSYAKAELLTAIEDLPYQYGTQTNLYYGSYGAQWQGKLFNKLSAYSVLAHICAWQGNYAEAETYSAFIIDHASEINAKYTSIADLTSETGLFYSNASVKGSRILGFNFAHNDNEATQSGHLEQLTLAYPLVQKSYPEIYISKDSLFSIFTNFDDLRFGIIDTIKYSSYYVQNLNEETPVFSKIKIIQDGSAKDNDFGVFGSSIVFTRLEDITLLRAEALCALNRSTEAVSYLNMIRTNRGLREVSFKKDFGNNRESLIAEIFEERRRELMGEGWRWYDLVRRQKLMKDNEAFLRLISSGGIYWPVSEDIITANSQIEQNEFWK,glycan array binding signal (z-score),[1],-0.049
same,glycan array binding signal (z-score),[2],-0.115
same,glycan array binding signal (z-score),[3],-0.128
same,glycan array binding signal (z-score),[4],-0.068
same,glycan array binding signal (z-score),[5],0.033
same,glycan array binding signal (z-score),[6],-0.006
same,glycan array binding signal (z-score),[7],-0.165
same,glycan array binding signal (z-score),[8],-0.287
same,glycan array binding signal (z-score),[9],-0.271
same,glycan array binding signal (z-score),[10],-0.265
same,glycan array binding signal (z-score),[11],0.652
same,glycan array binding signal (z-score),[12],0.217
same,glycan array binding signal (z-score),[13],-0.33
same,glycan array binding signal (z-score),[14],0.191
same,glycan array binding signal (z-score),[15],-0.355
same,glycan array binding signal (z-score),[16],-0.362
same,glycan array binding signal (z-score),[17],1.91
same,glycan array binding signal (z-score),[18],4.31
